Measurements reported in the supplement of paper PMC13380429.

Test system: Vero E6 infected with SARS-CoV-2
Assay: inhibition of SARS-CoV-2 cytopathic effect; higher = more antiviral protection, active = above 15
Details: 48 h

Measured: inhibition of SARS-CoV-2 cytopathic effect

CN1CC(=O)N=C1NC(=O)Nc1cccc(Cl)c1 [fenobam]
inactive: 1 nM 0.79% | 8.33 nM 2.12% | 100 nM 0.63% | 833.33 nM 1.08% | 10000 nM -0.64%

O=C1Nc2cc(Cl)c(Cl)cc2N2CCNC[C@H]12
inactive: 1 nM -0.02% | 8.33 nM -0.54% | 100 nM 1.72% | 833.33 nM 0.92% | 10000 nM 1.67%

CCOC(=O)[C@H](CCc1ccccc1)N[C@@H](C)C(=O)N1[C@H](C(=O)O)C[C@H]2CCCC[C@@H]21 [trandolapril]
inactive: 1 nM -1.1% | 8.33 nM -1.62% | 100 nM -0.26% | 833.33 nM -0.12% | 10000 nM 1.62%

O=C(NCCS(=O)(=O)c1ccc(C(F)(F)F)cn1)c1ccc(Cl)cc1
inactive: 1 nM 4.56% | 8.33 nM -1.99% | 100 nM 5.99% | 833.33 nM 1.04% | 10000 nM 1.56%

C[C@H](O)[C@H](O)[C@H]1CNc2nc(N)[nH]c(=O)c2N1 [sapropterin]
inactive: 1 nM -2.03% | 8.33 nM 2.62% | 100 nM 1% | 833.33 nM 0.55% | 10000 nM -1.44%

NC(=O)N1CCC(CC(=O)N2CCC([C@H]3c4ncc(Br)cc4CCc4cc(Cl)cc(Br)c43)CC2)CC1 [lonafarnib]
inactive: 1 nM -0.44% | 8.33 nM 0.33% | 100 nM 1.55% | 833.33 nM 11.2% | 10000 nM 12.3%

C#C[C@]1(OC(C)=O)CC[C@H]2[C@@H]3CCC4=CC(=NO)CC[C@@H]4[C@H]3CC[C@@]21CC (mixture of isomers) [norgestimate]
inactive: 1 nM -3.21% | 8.33 nM 0.96% | 100 nM 1.62% | 833.33 nM -2.37% | 10000 nM -3.22%
